# The list is not random: actives were taken first. Their share in the collection is about 4.5%.
# CSC inhib = blocks cancer stem cells. cancer stem cell-like cells viability, luminescence. inhibition, % at 7.5 µM. actives 1.1% (n = 300,000); in the data active means inhibition above about 75%; inconclusive means no clear call, values can overlap the other calls; tested in HMLE shEcad cells
# 697 NFkB inh = inhibitors of the PMA/ionomycin-induced NF-kB reporter in 697 B cells; 697 B-cell NF-kB luciferase reporter, 16 h; inhibition, % at 4 µM; actives 0.33% (n = 330,000); AID 435022; in the data active means inhibition above about 35%
# Gli-Sufu block = Gli-Sufu pathway antagonism; Sufu-KO-LIGHT fibroblasts, Gli luciferase reporter luminescence; inhibition, % at 5 µM; actives 0.74% (n = 340,000); AID 588413;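 active means inhibition above about 55%, limit read from the data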
# aSyn UTR inh = MLPCN primary screen, SNCA 5' untranslated region | alpha-synuclein 5'UTR reporter, inhibitor activity | inhibition, % (tested at 7.5 µM) | actives 0.82% (n = 300,000) | AID 1813; in the data active means inhibition above about 60%; inconclusive means no clear call, values can overlap the other calls;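 further: H4 neuroglioblastoma cells stably carrying SNCA 5'UTR luciferase fusion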
# Mdm2-MdmX inh = disrupts the human Mdm2-MdmX interaction | actives 3% (n = 330,000) | SaOS-2 split-luciferase Mdm2/MdmX complementation, luminescence | O15151+Q00987 | AID 485346 | inhibition, % at 8 µM;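 active means inhibition of at least 50% at 8 µM in the primary screen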
# Target sequence (O15151 whole entry, looked up): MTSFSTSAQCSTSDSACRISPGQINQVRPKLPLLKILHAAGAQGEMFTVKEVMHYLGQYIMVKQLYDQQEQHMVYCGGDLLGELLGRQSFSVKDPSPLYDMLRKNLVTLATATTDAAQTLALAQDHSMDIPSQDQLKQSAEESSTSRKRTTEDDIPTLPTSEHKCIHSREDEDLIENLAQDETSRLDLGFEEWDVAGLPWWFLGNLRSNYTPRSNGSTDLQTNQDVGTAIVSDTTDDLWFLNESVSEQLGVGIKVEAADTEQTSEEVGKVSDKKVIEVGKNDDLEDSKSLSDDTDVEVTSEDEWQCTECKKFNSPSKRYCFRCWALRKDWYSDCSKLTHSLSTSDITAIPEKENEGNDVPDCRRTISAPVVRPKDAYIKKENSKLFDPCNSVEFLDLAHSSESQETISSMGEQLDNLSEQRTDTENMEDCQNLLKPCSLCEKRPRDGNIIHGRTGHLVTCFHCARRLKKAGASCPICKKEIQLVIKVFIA
# Target sequence (Q00987 whole entry, looked up): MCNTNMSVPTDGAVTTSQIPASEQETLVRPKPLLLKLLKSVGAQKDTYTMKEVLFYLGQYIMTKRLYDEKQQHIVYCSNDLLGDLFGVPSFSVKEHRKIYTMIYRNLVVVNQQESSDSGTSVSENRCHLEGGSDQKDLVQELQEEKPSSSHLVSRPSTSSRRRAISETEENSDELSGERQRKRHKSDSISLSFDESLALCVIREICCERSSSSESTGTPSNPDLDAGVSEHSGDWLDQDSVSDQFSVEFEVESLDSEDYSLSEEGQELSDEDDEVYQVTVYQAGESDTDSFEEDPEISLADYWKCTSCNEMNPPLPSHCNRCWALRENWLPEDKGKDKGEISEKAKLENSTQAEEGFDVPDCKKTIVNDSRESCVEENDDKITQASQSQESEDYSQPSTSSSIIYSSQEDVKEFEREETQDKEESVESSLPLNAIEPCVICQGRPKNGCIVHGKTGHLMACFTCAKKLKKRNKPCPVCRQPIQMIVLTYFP
# Jurkat NFkB inh = lowers PMA/ionomycin-induced NF-kB signal in Jurkat cells | PMA/ionomycin-induced NF-kB luciferase reporter, luminescence | inhibition, % at 4 µM | actives 0.53% (n = 330,000); in the data active means inhibition above about 50%
# Gli antag conf = Gli-SUFU antagonism confirmation, single concentration; inhibition, % at 5 µM; actives 40% (n = 2,500); AID 602428; Sufu-KO-LIGHT cells, Gli luciferase reporter, luminescence; shares compounds with Gli-Sufu block;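 active means mean inhibition at 5 µM reaching about 45%, limit read from the data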
# Gli cytotox = counter-screen for Gli-SUFU antagonists: cytotoxicity; shares compounds with Gli-Sufu block; Sufu-KO-LIGHT cells cytotoxicity, ATP luminescence; cytotoxicity, % at 5 µM; actives 32% (n = 2,500); AID 651994;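 active means mean cytotoxicity at 5 µM above about 25%, limit read from the data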;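 further: cells exposed to compound overnight for roughly 16 to 18 hours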
# Wnt3a counter = inhibits Wnt3a reporter, counter-screen for Gli-SUFU antagonists | shares compounds with Gli-Sufu block | Wnt-LIGHT cells, Wnt3a-driven luciferase reporter, luminescence | inhibition, % at 6.25 µM | actives 20% (n = 2,500);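 active means mean inhibition above about 25%, limit read from the data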
# A number is an active result; 0 = inactive; ? = inconclusive; - = not tested or not shown.
SMILES,CSC inhib,697 NFkB inh,Gli-Sufu block,aSyn UTR inh,Mdm2-MdmX inh,Jurkat NFkB inh,Gli antag conf,Gli cytotox,Wnt3a counter
CCOC(=O)c1c(-n2c(C)cc(C=C3C(=O)NC(=O)NC3=O)c2C)sc2c1CCCC2,-,0,0,0,0,0,-,-,-
CCN1C[C@]2(OC(=O)c3ccccc3NC(C)=O)CCC(OC)C34C5C[C@H]6C(OC)[C@]5(O)[C@](O)(C[C@@H]6OC)C(C[C@@H]32)[C@H]14 (some centres undefined),0,0,0,0,0,0,-,-,-
CC(NCc1cccc(Cl)c1Cl)C(O)c1ccccc1 (centres undefined),0,0,96.8,0,0,0,0,0,0
COC(=O)C1=C(c2c(C)noc2C)C[C@@H]2CC[C@H]1N2C(=O)NC1CCCCC1,0,0,0,-,0,0,-,-,-
CCC12CN3CCN(CC(C3)/C1=N/NC(N)=O)C2,0,0,61.4,0,0,0,0,0,0
CCOP(=O)(Cc1cc(C(C)=O)c(C)o1)OCC,0,0,68.0,0,0,0,0,0,0
CCN(CC)C1=NC(=[N+](CC)CC)c2ccccc21,0,0,78.9,0,0,0,80.1,26.6,39.2
CC(=O)N1Cc2cnnn2-c2ccccc2C1C#N (centres undefined),-,-,0,-,-,-,-,-,-
CCN(CC)C(=O)c1ccc(NC(=O)c2cc(S(=O)(=O)N3CCCCCC3)ccc2OC)cc1,0,0,0,0,0,0,-,-,-
N#CCCn1cc(C(=O)Nc2ccc(F)cc2)c(-c2ccccc2)n1,0,0,0,0,0,0,0,0,0
Cc1ccc(-c2cc(-c3ccc(C)cc3)[n+](C)o2)cc1,0,-,82.7,0,-,-,86.2,30.1,36.2
COc1ccccc1CN1CCN(C(=O)COc2cccc(C)c2)CC1,0,0,94.3,0,0,0,0,26.9,0
COC(=O)C1=C(c2ccc(OC(F)(F)F)cc2)C[C@@H]2CC[C@H]1N2C(=O)N1CCOCC1,0,0,0,-,0,0,-,-,-
CC1(C)C2([N+](=O)[O-])CN3CN(C2)CC1([N+](=O)[O-])C3,0,0,0,0,0,0,-,-,-
Cc1cc(-c2ccccc2)cc(C)[n+]1Cc1ccccc1,0,0,79.2,0,0,0,84.2,0,32.3
c1ccc(-c2ccncc2)cc1,-,0,0,-,0,0,-,-,-
C[C@]12CCC3C(CC[C@H]4C[C@@H](O)CC[C@]34C)C1C[C@H](Br)[C@@H]2O (some centres undefined),0,0,-,-,0,0,-,-,-
CC1C(OC(=O)CCC(=O)NC(C)(C)CO)O[C@H]2OC3(C)CC[C@H]4[C@H](C)CCC1C24OO3 (some centres undefined),0,0,85.0,0,0,0,86.0,0,0
COc1ccc(NC(=O)c2cn(CCC#N)nc2-c2ccccc2)cc1,0,0,0,0,0,0,-,-,-
O=[N+]([O-])NC1=NCN(Cc2ccco2)CN1Cc1ccco1,0,0,90.9,0,0,0,0,0,0
CC(=O)c1ccc(OC(C)C)c(Cc2c(O)[nH]c(=S)[nH]c2=O)c1,0,0,0,0,0,0,-,-,-
CC(NCc1ccc(Cl)cc1Cl)C(O)c1ccccc1 (centres undefined),0,0,0,0,0,0,-,-,-
CC(=O)c1cn(CCCOc2ccccc2)c2ccccc12,-,0,0,0,0,0,0,0,0
COc1c(O)cc2c(c1OC)-c1ccc(SC)c(=O)cc1C(NC(C)=O)CC2 (centres undefined),-,-,66.6,-,-,-,62.1,62.4,0
CN1CN=C(N[N+](=O)[O-])N(Cc2ccco2)C1,0,0,0,0,0,0,-,-,-
SMILES,CSC inhib,697 NFkB inh,Gli-Sufu block,aSyn UTR inh,Mdm2-MdmX inh,Jurkat NFkB inh,Gli antag conf,Gli cytotox,Wnt3a counter
COC(=O)C1=C(c2cc3ccccc3o2)C[C@@H]2CC[C@H]1N2C(=O)N1CCC(C)CC1,0,0,0,0,0,0,0,0,0
CCN(CC)C(=O)c1ccc(NC(=O)CSc2nnnn2-c2cc(OC)ccc2OC)cc1,0,0,70.3,0,0,0,0,0,0
CC1=Nc2ccccc2/C1=C/c1c(O)n(C)c(=O)[nH]c1=O,0,0,0,0,0,0,-,-,-
CC(C)CC(NC(=O)CCCNC(=O)CCC(=O)OC1O[C@H]2OC3(C)CC[C@H]4[C@H](C)CCC(C1C)C24OO3)C(=O)O (some centres undefined),0,0,84.7,0,0,0,78.5,0,0
CCN1CCC(NCC2CCCCC2)CC1,0,0,0,0,0,0,-,-,-
CCc1ccc(NP(=O)(Oc2ccccc2F)Oc2ccccc2F)cc1,0,0,0,0,0,0,-,-,-
Cc1cccc(N2C(=O)NC(=O)/C(=C\c3cc(C)n(-c4sc5c(c4C#N)CCCC5)c3C)C2=O)c1C,0,0,57.8,0,0,0,50.0,34.5,0
